# Test results reported in PubChem BioAssay (NCATS).
# The source made the active and inactive calls. No rule for the calls is given here.
# Tested on: HIV-1 nucleocapsid protein NCp7 (binding to TG oligonucleotide)
# Assay: HIV Nucleocapsid (AID 346);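 also: potency is for inhibitors that block NC binding and lower polarization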
# Conditions: HIV-1 NC / fluorescein-TGTGTGTG probe, fluorescence polarization
# Method in brief: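 Inhibition of nucleocapsid binding to single-stranded 5'-TGTGTGTG probe (10 nM) was measured by fluorescence polarization after 1 hr at room temperature with 100 nM protein under high-salt, zinc-containing, reducing conditions.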
# Potency is read from the fitted curve at half-maximal effect.
row,SMILES,Potency
1,CN1CCN(c2ccnc(-c3cccnc3)n2)CC1,> 20 µM (inactive)
2,CC(C)NC(=O)N1CC2(CCN(C(=O)c3cccn3C)CC2)C1,> 20 µM (inactive)
3,Cc1noc(C)c1C(=O)N1CCC2(CCN(Cc3nccs3)CC2)CC1,> 20 µM (inactive)
4,O=C(c1cc(C(F)(F)F)cc(C(F)(F)F)c1)N1CCC[C@@]2(CCN(c3ccccc3)C2)C1,> 20 µM (inactive)
5,FC(F)(F)c1ccccc1-c1ccc2ncnc(N3CCOCC3)c2c1,> 20 µM (inactive)
6,Cn1cccc1C(=O)N1CCC2(CC1)CCN(c1cccc(-c3ccccc3)c1)CC2,> 20 µM (inactive)
7,N#Cc1ccc(CN2CCCC3(CCN(C(=O)c4cnccn4)CC3)C2)cc1,> 20 µM (inactive)
8,COc1ccc(CNc2ccnc(-c3ccc(N(C)C)cc3)n2)c(OC)c1,> 20 µM (inactive)
9,COc1ccc(C(=O)N2CCC3(CC2)CCN(c2ccccc2)CC3)cc1,> 20 µM (inactive)
10,COc1ccc(Oc2ncc3nc(-c4cc(F)cc(F)c4)c(=O)n(C[C@H]4CCCO4)c3n2)cc1,> 20 µM (inactive)
11,O=c1c(-c2ccc(Cl)cc2)nc2cnc(Nc3ccccc3)nc2n1C[C@H]1CCCO1,0.219 µM (active)
12,CN(C)c1ccc(-c2nccc(NCCN3CCOCC3)n2)cc1,> 20 µM (inactive)
13,COc1ccc(-c2nc3cnc(N4CCOCC4)nc3n(-c3ccccc3)c2=O)cc1,> 20 µM (inactive)
14,CN(C)c1ncc2nc(-c3cn(C)c4ccccc34)c(=O)n(C[C@H]3CCCO3)c2n1,> 20 µM (inactive)
15,CNc1ncnc2ccc(-c3cccc(NS(C)(=O)=O)c3)cc12,> 20 µM (inactive)
16,COc1ccc(-c2nc3cnc(N4CCN(C)CC4)nc3n(-c3ccc(OC)cc3)c2=O)cc1,> 20 µM (inactive)
17,CN(C)c1ncc2nc(-c3cc(F)cc(F)c3)c(=O)n(C[C@H]3CCCO3)c2n1,> 20 µM (inactive)
18,COc1ccccc1CN1CCCC2(CCN(C(=O)c3ccco3)CC2)C1,> 20 µM (inactive)
19,FC(F)(F)c1ccccc1-c1nccc(NCCN2CCOCC2)n1,> 20 µM (inactive)
20,CN(Cc1ccco1)c1nc(-c2ccoc2)nc2ccccc12,> 20 µM (inactive)

row,SMILES,Potency
1,Cn1cc(-c2nc3cncnc3n(Cc3ccccc3Cl)c2=O)c2ccccc21,> 20 µM (inactive)
2,Clc1ccccc1-c1ccc2ncnc(NC3CCNCC3)c2c1,> 20 µM (inactive)
3,COc1ccc(CNc2nc(-c3ccc(N(C)C)cc3)nc3ccccc23)c(OC)c1,> 20 µM (inactive)
4,COC(=O)N1CCC2(CC1)CN(c1cccc(-c3ccccc3)c1)C2,> 20 µM (inactive)
5,COC(=O)N1CCC2(CCN(C(=O)Nc3ccccc3)CC2)CC1,> 20 µM (inactive)
6,Cc1ccccc1-c1nc(N2CCNCC2)c2ccccc2n1,> 20 µM (inactive)
7,Cn1cccc1C(=O)N1CCC2(CCCN(c3ccccn3)C2)CC1,> 20 µM (inactive)
8,O=C(c1cnccn1)N1CCC[C@@]2(CCN(Cc3ccncc3)C2)C1,> 20 µM (inactive)
9,COCCn1c(=O)c(CCc2ccccc2)nc2cnc(OC)nc21,> 20 µM (inactive)
10,COc1ccc(-n2c(=O)c(-c3cc(F)cc(F)c3)nc3cnc(N4CCNCC4)nc32)cc1,> 20 µM (inactive)
11,COc1ccccc1CN1CCC2(CC1)CCN(C(=O)c1cccn1C)CC2,> 20 µM (inactive)
12,CCNc1ncc2nc(-c3ccc(OC)cc3)c(=O)n(Cc3ccc(F)cc3)c2n1,> 20 µM (inactive)
13,CN(C)c1ncc2nc(-c3cccc(C#N)c3)c(=O)n(C[C@H]3CCCO3)c2n1,> 20 µM (inactive)
14,COc1ccc2[nH]cc(CCNc3ncncc3-c3c(C)noc3C)c2c1,> 20 µM (inactive)
15,O=C(Nc1ccccc1)N1CCC2(CC1)CCN(C(=O)c1ccco1)CC2,> 20 µM (inactive)
16,O=C(c1ccncc1)N1CCC2(CC1)CN(c1ccncc1)C2,> 20 µM (inactive)
17,Cc1cnc(CNc2cc(-c3ccoc3)ncn2)cn1,> 20 µM (inactive)
18,FC(F)(F)c1ccccc1-c1nc(-n2ccnc2)c2ccccc2n1,> 20 µM (inactive)
19,COc1ccc(C(=O)N2CCC3(CC2)CN(c2ccccc2)C3)cc1,> 20 µM (inactive)
20,O=C(c1cccc(F)c1)N1CCC2(CCCN(c3ccccc3)C2)CC1,> 20 µM (inactive)
